Data reported in PubChem BioAssay AID1347414 (National Center for Advancing Translational Sciences (NCATS), 2020).
Several values for one entry are separate records, joined by “and”; a condition that tells them apart may be missing. Equal entries are not always repeated. Records with an inconclusive call do not appear. A number with no mark means an inactive call. Activity calls are given as the source filed them. Calls follow the shape of the dose curve; as a rule, active = well fitted inhibition curve with a large enough effect; inconclusive = small, poorly fitted or top-dose-only effect; inactive = no such curve, though single readings can be large or run the other way.

assay: qHTS to identify inhibitors of the type 1 interferon - major histocompatibility complex class I in skeletal muscle: Secondary screen by immunofluorescence; conditions: C25cl48 myoblasts, IFN-b induced HLA-ABC immunofluorescence, 24 h; series mostly up to 49.8 µM; activity change, negative = inhibition: at the top concentration; also: nearly all actives have a fitted effect of over 70% in size;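 as to activity change, negative = inhibition: digitonin at 100 µM served as the cytotoxic control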
Source text: Assay Submitter (PI): Travis B. Kinder Ph.D. & James Inglese Ph.D. Assay Development and Screening Technology Laboratory (ADST) National Center for Advancing Translational Sciences (NCATS), Rockville, MD National Institute of Health (NIH), Bethesda, Maryland Idiopathic inflammatory myopathies, collectively referred to as myositis, are a group of rare autoimmune diseases characterized by skeletal muscle inflammation, weakness, and usually accompanied by systemic pathologies of the skin, lungs, or vasculature. Current immunosuppressive therapies and glucocorticoids are often not curative and are accompanied by harsh side effects, especially in children with juvenile myositis. We initiated a drug repurposing and development program to identify more targeted, less toxic therapeutics to treat myositis. Although its cause is not known, muscle from a subset of patients have an abundance of the inflammatory type 1 interferon (IFN) and a down-stream product major histocompatibility complex class I (MHC class I), which are both thought to contribute to damage and weakness. We conducted quantitative high throughput screening (qHTS) on 6,576 compounds (4,679 unique) through a series of cell-based assays to identify those that inhibit the IFN-stimulated expression of MHC class I in muscle precursor cells (myoblasts). The compound identification and evaluation strategy utilized a primary screen with reporter-tagged MHC class I in genome-engineered myoblasts, ATP content counter screen for viability, HLA-ABC immunofluorescence secondary screen, and HLA-B RT-qPCR tertiary screen. To verify activity of compounds identified by qHTS in HLA-B HiBit reporter cells, compounds were assayed by high throughput HLA-ABC immunofluorescence. Briefly, 216 compounds identified from primary and counter screening as inhibitory with minimal cytotoxicity were dispensed into black/clear bottom […] using acoustic dispensing in an 11-point, 1:3 titration with a high final concentration of 50 uM. Normal immortalized human myoblasts C25cl48 were added to the plates with 4.0 ng/ml human IFN-beta for 24 hours, fixed, stained by immunofluorescence for HLA-ABC protein, nuclei, and cell body, and analyzed by laser scanning cytometry as described by Auld et al., 2006. References: Auld DS, Johnson RL, Zhang Y, Veith H, Jadhav A, Yasgar A, Simeonov A, Zheng W, Martinez ED, Westwick JK, Austin CP, Inglese J. 2006. Fluorescent protein-based cellular assays analyzed by laser-scanning microplate cytometry in 1536-well plate format. Methods Enzymol 414:566-89. doi:10.1016/S0076-6879(06)14029-X
PROTOCOL TABLE (as described by Inglese et al., 2007) SEQUENCE No. (e.g., 1, 2, 3, etc.); […] (e.g., Cells, Incubation, Reagent, etc.); VALUE; DESCRIPTION 0; Compounds; 25 nl; Follow-up compounds dispensed at 25 nl/well with Labcyte Echo 655 acoustic dispenser in triplicate Aurora ChemLib 1536K black/clear bottom, low base, TC 1536-well plates (00019324). Also dispensed 25 nl/well DMSO control, ruxolitinib IFN-b inhibitor control titration, and digitonin cytotoxic control 1a; Cells; 5 uL; Multidrop Combi (Thermo Scientific) to seed 125 cells/well into eight plates in 5 ul/well of iHSKM growth medium (GM) without dexamethasone into columns 1+2. Add metal lids with gas-exchange holes 1b; Cells; 5 uL; Multidrop Combi (Thermo Scientific) to seed 125 cells/well into eight plates in 5 ul/well of iHSKM GM without dexamethasone + 4 ng/ml IFN-b into columns 3 - 48. […]
% is scaled to controls: 0 for no effect and ±100 for the full control effect; potency is read from the fitted curve at half-maximal effect.

Row | Structure (SMILES) | Potency | activity change, negative = inhibition [%]
1 | O=C1/C(=C\c2ccccc2)C[C@@]2(O)[C@H]3Cc4ccc(O)c5c4[C@@]2(CCN3CC2CC2)[C@H]1O5 | 2290 nM (active) | 
2 | CC(=O)OC[C@H]1O[C@@H]([S-])[C@H](OC(C)=O)[C@@H](OC(C)=O)[C@@H]1OC(C)=O.CC[PH+](CC)CC.[Au] | 576 nM (active) | 
3 | CC1=C(O)C(=O)C=C2C1=CC=C1[C@@]2(C)CC[C@@]2(C)[C@@H]3C[C@](C)(C(=O)O)CC[C@]3(C)CC[C@]12C | 1150 nM (active) | 
4 | C[C@@H]1O[C@@H](O[C@H]2C[C@@H](O)[C@]3(CO)[C@H]4[C@H](O)C[C@]5(C)[C@@H](C6=CC(=O)OC6)CC[C@]5(O)[C@@H]4CC[C@]3(O)C2)[C@H](O)[C@H](O)[C@H]1O | 64.7 nM (active) | 
5 | COC(=O)[C@]12CCC(C)(C)C[C@H]1[C@H]1C(=O)C=C3[C@@]4(C)C=C(C#N)C(=O)C(C)(C)[C@@H]4CC[C@@]3(C)[C@]1(C)CC2 | 3640 nM (active) | 
6 | CC(C)(C)c1cc(C=C(C#N)C#N)cc(C(C)(C)C)c1O |  | -20.4
7 | O=c1[nH]c2ccc(Cl)cc2c(N[C@@H]2CN3CCC2CC3)c1-c1nc2ccccc2[nH]1 | 1620 nM (active) | 
8 | Cc1[nH]nc2ccc(-c3cncc(OC[C@@H](N)Cc4c[nH]c5ccccc45)c3)cc12 | 230 nM (active) | 
9 | COc1cccc2c1C(=O)c1c(O)c3c(c(O)c1C2=O)C[C@@](O)(C(=O)CO)CC3OC1CC(N2CCOC(OC)C2)C(O)C(C)O1 (stereo not given in full) | 57.6 nM (active) | 
10 | COC(=O)[C@@]12OC[C@]34[C@H]([C@@H](O)[C@@H]1O)[C@@]1(C)CC(=O)C(O)=C(C)[C@@H]1C[C@H]3OC(=O)[C@H](OC(=O)/C=C(\C)C(C)C)[C@@H]24 | 36.4 nM (active) | 
11 | C/C(=C\c1csc(C)n1)[C@@H]1C[C@@H]2O[C@]2(C)CCC[C@H](C)[C@H](O)[C@@H](C)C(=O)C(C)(C)[C@@H](O)CC(=O)O1 |  | -1.42
12 | Cc1sc2c(c1C)C(c1ccc(Cl)cc1)=N[C@@H](CC(N)=O)c1nnc(C)n1-2 | 162 nM (active) | 
13 | CC1(C)CC[C@]2(NC(=O)C(C)(F)F)CC[C@]3(C)[C@H](C(=O)C=C4[C@@]5(C)C=C(C#N)C(=O)C(C)(C)[C@@H]5CC[C@]43C)[C@@H]2C1 | 3240 nM (active) | 
14 | CC(C)[C@]12O[C@H]1[C@@H]1O[C@@]13[C@@]1(C)CCC4=C(COC4=O)[C@@H]1C[C@@H]1O[C@@]13C2=O | 162 nM (active) | 
15 | C[C@@H]1O[C@@H](O[C@@H]2C=C3CC[C@@H]4[C@H](CC[C@]5(C)[C@@H](c6ccc(=O)oc6)CC[C@]45O)[C@@]3(C)CC2)[C@H](O)[C@H](O)[C@H]1O | 36.4 nM (active) | 
16 | CC[C@@]1(O)C(=O)OCc2c1cc1n(c2=O)Cc2cc3ccccc3nc2-1 | 1.62 µM (active) and 2.05 µM (active) | 
17 | CC(C)[C@]12O[C@H]1[C@@H]1O[C@]13[C@]1(O[C@H]1C[C@H]1C4=C(CC[C@@]13C)C(=O)OC4)[C@@H]2O | 91.4 nM (active) | 
18 | Cc1[nH]ncc1-c1cc2nc([C@@H]3CC4CCN3CC4)[nH]c(=O)c2s1 | 3640 nM (active) | 
19 | O=[N+]([O-])/C=C/c1ccc2c(c1)OCO2 | 18200 nM (active) | 
20 | C/C1=C/C[C@@H](/C(C)=C/c2csc(C)n2)OC(=O)C[C@H](O)C(C)(C)C(=O)[C@H](C)[C@@H](O)[C@@H](C)CCC1 |  | -1.18
